{"source": "PubChem BioAssay AID485298", "about": "(National Center for Advancing Translational Sciences (NCATS), 2010)", "note": "In all, about 320,000 compounds went through this assay and about 740 (0.23%) were called active. About 2% were inconclusive and are not listed. The full list was thinned out, with actives kept by preference. Unmarked numbers belong to inactive results. The call rests on the fitted dose curve; in most records, active means well fitted activation curve with a large enough effect; inconclusive means small, poorly fitted or top-dose-only effect; inactive means no such curve, though single readings can be large or run the other way. Potency means the concentration at half of the fitted maximal effect."}
{"test": "qHTS Assay for Small Molecule Inhibitors of Mitochondrial Division or Activators of Mitochondrial Fusion; further: nearly all actives have a fitted effect of over 45% in size; on growth rescue (activation): % of control where 0% means no effect", "conditions": "S. cerevisiae fusion-defective mutant growth rescue, CellTiterGlo 48 h; series mostly up to 46.1 µM; growth rescue (activation): at the top concentration", "text": "NIH Chemical Genomics Center [NCGC] NIH Molecular Libraries Probe Production centers Network [MLPCN] MLPCN Grant: MH081279-01 Assay Submitter (PI): Jodi M. Nunnari NCGC Assay Overview: The budding yeast S. cerevisiae is a powerful system to study mitochondrial fusion. Unlike other organisms, yeast cells without functional mitochondrial DNA (mtDNA) can be propagated and studied as long as they maintain a mitochondrial compartment and are provided with a fermentable carbon source. When mitochondrial fusion is blocked in yeast, mitochondrial tubules rapidly fragment and division continues unopposed. Under conditions where fusion is compromised in mammalian cells, nearly identical changes in mitochondrial structure have been observed. Thus, these findings indicate that steady state mitochondrial structure in cells is a characteristic and specific indicator of fusion activity. Mounting evidence has pointed to a connection between mitochondrial dynamics and apoptosis in mammalian cells. These studies indicate that in mammalian cells mitochondrial dynamics are more integrated into cellular processes than in yeast cells and have evolved not only to distribute the organelle but also to aid in the regulation of cellular homeostasis. Mitochondrial fusion proteins attenuate apoptosis by inhibiting the release of cytochrome c from mitochondria, in part by controlling cristae structures. Thus, small molecules that inhibit mitochondrial […] may promote apoptosis and potentially act as novel chemotherapeutics and stimulation of apoptosis has become an attractive target of anti-cancer therapies. To identify inhibitors of mitochondrial division, we exploit the growth phenotypes of mitochondrial fusion-defective mutants. The temperature sensitive fusion alleles, such as fzo1-1 and mgm1-5, cause mitochondrial membranes to fragment in cells under non-permissive conditions and cells lose mtDNA, and are unable to grow in the presence of non-fermentable carbon source glycerol. Inhibiting mitochondrial division rescues growth. We have developed and optimized a luminescence cell viability assay in 1536 well format for the identification of inhibitors in the yeast mitochondrial fusion-defective assay.\nThe yeast glycerol stocks where kindly supplied by the laboratory of Dr. Jodi Nunnari, University of California, Davis. All yeast glycerol stock solutions were stored in single use aliquots at -80C. The CellTiterGlo luminescence reagent, containing luciferase and luciferin, were purchased from Promega, and the reagents were stored according to manufacturer's instructions. The Buffer components for the YPEG yeast growth medium were purchased from Sigma-Aldrich (St. Louis, MO). YPEG growth medium: 1% (w/v) yeast extract, 2% (w/v) Bacto-peptone, 3% Ethanol, 3% glycerol, 0.4mM Tryptophan, 0.36mM Adenine. qHTS Assay Protocol: 1.#Dispense 2.5 ul yeast growth medium per 1536 well plate. 2.#Transfer 23 nl per well of compound to plate. 3.#Dispense 2.5 ul yeast solution at appropriate seeding density per well. 4.#Incubate for 48 hours at 37C. 5.#Dispense 5 ul of CellTiterGlow solution per well. 6.#Incubate at ambient for 10 minutes. 7.#Read using bio-luminescence protocol on Viewlux."}
{"smiles": "O=C(N/N=C/c1c(Cl)[nH]c2ccccc12)c1sc2ccccc2c1Cl", "Potency": "15.8 µM (active)"}
{"smiles": "CCOC(=O)c1cc2c(n(-c3ccc(C)cc3)c1=O)CCCC2=O", "growth rescue (activation)": "0.547%"}
{"smiles": "CN(C)C(=O)c1ccc2c(c1)C1C3CCC(C3)C1C(c1ccccc1)N2", "note": "(configuration not stated)", "Potency": "12.6 µM (active)"}
{"smiles": "CCCN1C(=O)C(O)(CC(=O)c2ccc(CC)cc2)c2cc(Br)ccc21", "note": "(configuration not stated)", "growth rescue (activation)": "0.908%"}
{"smiles": "Cc1ccc(SCCC(=O)OCC(=O)Nc2ncc(Cl)cc2Cl)cc1", "growth rescue (activation)": "-1.73%"}
{"smiles": "O=C(Cc1ccccc1)Nc1c(C(=O)N2CCCCCC2)cnn1-c1ccccc1", "growth rescue (activation)": "-1.61%"}
{"smiles": "Cc1ccc(O)c(CNc2nc3ccccc3n2C)c1", "growth rescue (activation)": "-1.24%"}
{"smiles": "O=C(Nc1cccc(-c2nc3ccccc3o2)c1)c1cccc(Br)c1", "growth rescue (activation)": "1.19%"}
{"smiles": "CCOC(=O)c1ccc(-c2ccc(/C=C(\\C#N)C(=O)Nc3ccc(C)cc3)o2)cc1", "growth rescue (activation)": "-0.293%"}
{"smiles": "O=C(NCc1cccnc1)Nc1cccc(NC(=O)NCc2cccnc2)c1F", "growth rescue (activation)": "-4.47%"}
{"smiles": "COc1cc(OC)cc(-c2c(-c3cccs3)c3cc(-c4ccc(OC)nc4)ccc3n2C)c1", "growth rescue (activation)": "-3.31%"}
{"smiles": "CCCCCc1ccc(-c2ccc(C(=O)O)cc2)nc1", "Potency": "15.8 µM (active)"}
{"smiles": "CCOc1ccccc1NC(=O)CCn1cnnn1", "growth rescue (activation)": "-0.407%"}
{"smiles": "CCCCCc1ccc(-c2ccc(OCC)cc2)nc1", "growth rescue (activation)": "-3.67%"}
{"smiles": "O=C(CCNC(=O)c1ccccc1)Nc1nc2ccccc2s1", "growth rescue (activation)": "-3.72%"}
{"smiles": "CN(C)S(=O)(=O)c1ccc(C(=O)NCC2(N3CCOCC3)CCCCC2)cc1", "growth rescue (activation)": "-7.31%"}
{"smiles": "COCCCNC(=O)c1ccc(CNS(=O)(=O)c2ccc(NC(C)=O)cc2)cc1", "Potency": "0.631 µM (active)"}
{"smiles": "OCCn1c(-c2ccccc2)csc1=Nc1ccccc1", "Potency": "11.2 µM (active)"}
{"smiles": "C=CCNC(=O)CCCC(=O)NCC=C", "growth rescue (activation)": "1.64%"}
{"smiles": "Nc1c(C(=O)OCC(=O)Nc2ccc(OC(F)F)cc2)[nH]c(=O)[nH]c1=O", "growth rescue (activation)": "-0.106%"}
{"smiles": "O=C1c2cccc3cccc(c23)C(=O)N1CCCCCc1n[nH]c(=S)o1", "growth rescue (activation)": "7.17%"}
{"smiles": "Cn1c2cc(B(O)O)sc2c2cnn(Cc3ccccc3F)c(=O)c21", "growth rescue (activation)": "-0.837%"}
{"smiles": "COc1ccc(NS(=O)(=O)c2ccc(C)c(C(=O)N(C)Cc3ccc(OC)cc3OC)c2)cc1", "growth rescue (activation)": "3.44%"}
{"smiles": "COc1cc2c(cc1OC)/C(=C/C(=O)c1ccc(NC(C)=O)cc1)NCC2", "growth rescue (activation)": "4.41%"}
{"smiles": "CCOC(=O)C1=C(c2ccccc2)NC(=O)NC1c1cc(OC)c(OC)cc1OC", "note": "(configuration not stated)", "growth rescue (activation)": "5.15%"}
{"smiles": "CC(=O)Nc1ccc(S(=O)(=O)NCCc2ccccc2)cc1", "growth rescue (activation)": "-2.71%"}
{"smiles": "COc1ccc(OC)c(S(=O)(=O)n2c([N+](=O)[O-])cnc2C)c1", "growth rescue (activation)": "1.97%"}
{"smiles": "Cn1cccc1C1(C(F)(F)F)NCCNC1=O", "note": "(configuration not stated)", "growth rescue (activation)": "-7.26%"}
{"smiles": "CCC(C)C(NC(=O)C1CCC(=O)N1C(=O)OCc1ccccc1)C(=O)NC(C(=O)N1CCCC1C(N)=O)C(C)CC", "note": "(configuration not stated)", "growth rescue (activation)": "2.2%"}
{"smiles": "CCCC1=Nc2cc(C(=O)NCc3ccco3)ccc2Sc2ccccc21", "Potency": "31.6 µM (active)"}
{"smiles": "O=C(COC(=O)c1ccccc1)c1ccc2c(c1)OCCO2", "growth rescue (activation)": "6.73%"}
{"smiles": "CSCCC(NC(=O)c1ccccc1)C(=O)N1CCCCCCC1", "note": "(configuration not stated)", "growth rescue (activation)": "2.81%"}
{"smiles": "O=C(Nc1ccccc1-c1ccccc1)c1ccccc1[N+](=O)[O-]", "growth rescue (activation)": "2.36%"}
{"smiles": "CC(=O)NC(c1cccs1)c1cc(Br)c2cccnc2c1O", "note": "(configuration not stated)", "growth rescue (activation)": "7.37%"}
{"smiles": "CCN(CC)c1ccc(NC(=O)CN2CCN(CC(=O)Nc3ccc(Cl)cc3)CC2)cc1", "growth rescue (activation)": "1.98%"}
{"smiles": "CCCN1CCN(C(=O)Cn2ncc3ccccc32)CC1", "growth rescue (activation)": "-6.24%"}
{"smiles": "O=C(C(NS(=O)(=O)c1cccc2nsnc12)c1ccccc1)N1CCN(c2ccccn2)CC1", "note": "(configuration not stated)", "growth rescue (activation)": "8.47%"}
{"smiles": "COc1ccc(C(=O)N2CC3(C)CC2CC(C)(C)C3)cc1OC", "note": "(configuration not stated)", "growth rescue (activation)": "2.86%"}
{"smiles": "COc1cc(OC)c(C(=O)Nc2ccccc2-c2ccccc2)cc1OC", "Potency": "15.8 µM (active)"}
{"smiles": "O=C(c1ccc(C(F)(F)F)cc1)C1CCCN(C(=O)c2csnn2)C1", "note": "(configuration not stated)", "growth rescue (activation)": "2.59%"}
{"smiles": "CC(C)C(=O)Nc1ccc2c3c(cccc13)CC2", "growth rescue (activation)": "-2.47%"}
{"smiles": "Cc1ccc(C)c(NS(=O)(=O)c2cc(Br)cnc2N)c1", "growth rescue (activation)": "7.1%"}
{"smiles": "COc1cc(OC)cc(C(=O)N[C@H](C(=O)Nc2nc3ccccc3[nH]2)C(C)C)c1", "growth rescue (activation)": "-2.45%"}
{"smiles": "OCC[C@H]1C[C@H](O)[C@@H](O)[C@]2(CCc3ccccc3O2)O1", "growth rescue (activation)": "-1%"}
{"smiles": "CC1CN/C(=C\\C(=O)c2ccc(Br)cc2)C(=O)N1", "note": "(configuration not stated)", "Potency": "12.6 µM (active)"}
{"smiles": "CCC(=O)c1ccc(OCC(=O)Nc2ccc(N3CCCCC3)cc2)cc1", "growth rescue (activation)": "0.121%"}
{"smiles": "COc1ccc(-c2c(-c3cc(OC)cc(OC)c3)n(C)c3ccc(-c4ccn[nH]4)cc23)cc1", "Potency": "10 µM (active)"}
{"smiles": "O=C(NC1CCCC1)C(c1ccco1)N(C(=O)c1ccco1)c1ccc(F)cc1", "note": "(configuration not stated)", "growth rescue (activation)": "0.928%"}
{"smiles": "CC(/C=C/C1(O)C(C)CC(=O)CC1(C)C)OC1OC(CO)C(O)C(O)C1O", "note": "(configuration not stated)", "growth rescue (activation)": "-0.841%"}
{"smiles": "Cc1c(C(=O)N2CCCc3ccccc32)sc2nc(-c3ccccc3)cn12", "growth rescue (activation)": "8.21%"}
{"smiles": "Cc1ccc(C(CNC(=O)Nc2cccc(C)c2)N2CCN(C)CC2)cc1", "note": "(configuration not stated)", "growth rescue (activation)": "-11.5%"}
{"smiles": "CCCC[C@]12Cc3cc(OC)c(OC)cc3C(O1)C1=C(CC3(CCCCC3)OC1=O)O2", "growth rescue (activation)": "-0.167% [at 9.22 µM]"}
